Several values for one entry are separate records, joined by “and”; a condition that tells them apart may be missing. Equal values may be shown once. Screen size: about 5,500 compounds; about 2,000 (36%) were called active. Roughly 18% stayed inconclusive and do not appear here. Rule as the data show it: active = normalized growth mostly below about 0.91 (no sharp cut-off); inconclusive = no clear call, values can overlap the other calls; inactive = mostly above about 0.92. The list shows a part of the results.
Assay: chemical genetic growth profiling, strain panel (AID 1159580);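 also: tested at 20 µM; growth read once vehicle control cultures reached saturation at 30 °C; 1 = growth at the plate median or of vehicle wells; lower values mean less growth of the strain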
Details: S. cerevisiae deletion strains, growth OD

Measured: normalized growth

Nc1ccc(C(=O)Oc2ccccc2)c(O)c1
0.651 (active) and 0.94 (inactive): locus YJL095W, strain BCK1, stronger effect = lower value
0.9 (active) and 0.937 (inactive): locus YHR030C, strain SLT2, stronger effect = lower value
inactive: locus YAL021C, strain ccr4, stronger effect = lower value 0.967 | locus YAL026C, strain drs2, stronger effect = lower value 0.915 | locus YAL030W, strain snc1, stronger effect = lower value 0.935 | locus YBL061C, strain skt5, stronger effect = lower value 0.932 | locus YBR009C, strain hhf1, stronger effect = lower value 0.934 | locus YBR021W, strain FUR4, stronger effect = lower value 0.981 | locus YBR023C, strain chs3, stronger effect = lower value 0.925 | locus YBR171W, strain sec66, stronger effect = lower value 0.937 | locus YBR229C, strain ROT2, stronger effect = lower value 0.948 | locus YBR231C, strain swc5, stronger effect = lower value 0.954 | locus YBR279W, strain paf1, stronger effect = lower value 0.957 | locus YCL011C, strain gbp2, stronger effect = lower value 0.929 | locus YCL016C, strain dcc1, stronger effect = lower value 0.942 | locus YCL061C, strain MRC1, stronger effect = lower value 0.951 | locus YCL069W, strain vba3, stronger effect = lower value 0.95 | locus YDL005C, strain med2, stronger effect = lower value 0.971 | locus YDL035C, strain GPR1, stronger effect = lower value 0.867 | locus YDL040C, strain nat1, stronger effect = lower value 0.938 | locus YDL101C, strain DUN1, stronger effect = lower value 0.906 | locus YDL185W, strain tfp1, stronger effect = lower value 0.966 | locus YDR001C, strain nth1, stronger effect = lower value 0.936 | locus YDR069C, strain doa4, stronger effect = lower value 0.948 | locus YDR150W, strain NUM1, stronger effect = lower value 0.957 | locus YDR195W, strain ref2 1.04 | locus YDR297W, strain sur2, stronger effect = lower value 0.932 | locus YDR334W, strain swr1, stronger effect = lower value 0.944 | locus YDR335W, strain msn5, stronger effect = lower value 0.941 | locus YDR392W, strain spt3, stronger effect = lower value 0.81 | locus YEL003W, strain gim4, stronger effect = lower value 0.933 | locus YEL037C, strain rad23, stronger effect = lower value 0.946 | locus YEL061C, strain CIN8 (second series), stronger effect = lower value 0.916 | locus YEL061C, strain CIN8, stronger effect = lower value 0.938 | locus YER015W, strain faa2, stronger effect = lower value 0.944 | locus YER016W, strain bim1, stronger effect = lower value 0.941 | locus YER111C, strain swi4, stronger effect = lower value 0.938 | locus YER155C, strain BEM2, stronger effect = lower value 0.947 | locus YFR010W, strain ubp6, stronger effect = lower value 0.95 | locus YGL167C, strain pmr1, stronger effect = lower value 0.942 | locus YGL227W, strain vid30, stronger effect = lower value 0.927 | locus YGL253W, strain hxk2, stronger effect = lower value 0.967 | locus YHR013C, strain ard1, stronger effect = lower value 0.907 | locus YHR027C, strain rpn1, stronger effect = lower value 0.945 | locus YHR079C, strain IRE1, stronger effect = lower value 0.929 | locus YHR094C, strain hxt1, stronger effect = lower value 0.926 | locus YHR142W, strain chs7, stronger effect = lower value 0.894 | locus YIL073C, strain SPO22, stronger effect = lower value 0.764 | locus YJL092W, strain hpr5, stronger effect = lower value 0.943 | locus YJL095W, strain BCK1 (second series), stronger effect = lower value 0.936 | locus YJL115W, strain asf1, stronger effect = lower value 0.936 | locus YJL129C, strain trk1, stronger effect = lower value 0.892 | locus YJL134W, strain LCB3, stronger effect = lower value 0.955 | locus YJL154C, strain vps35, stronger effect = lower value 0.941 | locus YJL164C, strain tpk1, stronger effect = lower value 0.919 | locus YJL166W, strain qcr8, stronger effect = lower value 0.935 | locus YJL187C, strain SWE1 (second series), stronger effect = lower value 0.876 | locus YJL187C, strain SWE1, stronger effect = lower value 0.944 | locus YJR043C, strain POL32, stronger effect = lower value 0.932 | locus YJR066W, strain TOR1, stronger effect = lower value 0.893 | locus YKL009W, strain mrt4, stronger effect = lower value 0.894 | locus YKL160W, strain elf1, stronger effect = lower value 0.942 | locus YKL190W, strain CNB1, stronger effect = lower value 0.939 | locus YKR091W, strain srl3, stronger effect = lower value 0.948 | locus YLL001W, strain dnm1, stronger effect = lower value 0.951 | locus YLL026W, stronger effect = lower value 0.943 | locus YLL041C, strain sdh2, stronger effect = lower value 0.929 | locus YLR027C, strain aat2, stronger effect = lower value 0.927 | locus YLR058C, strain SHM2, stronger effect = lower value 0.909 | locus YLR113W, strain HOG1, stronger effect = lower value 0.862 | locus YLR221C, strain rsa3, stronger effect = lower value 0.932 | locus YLR258W, strain gsy2, stronger effect = lower value 0.948 | locus YLR342W, strain FKS1, stronger effect = lower value 0.915 | locus YLR357W, strain rsc2, stronger effect = lower value 0.919 | locus YLR370C, strain arc18, stronger effect = lower value 0.927 | locus YLR384C, strain iki3, stronger effect = lower value 0.962 | locus YML016C, strain PPZ1, stronger effect = lower value 0.924 | locus YMR058W, strain fet3, stronger effect = lower value 0.929 | locus YMR125W, strain sto1, stronger effect = lower value 0.942 | locus YMR129W, stronger effect = lower value 0.946 | locus YMR231W, strain pep5, stronger effect = lower value 0.983 | locus YNL067W, strain RPL9B, stronger effect = lower value 0.867 | locus YNL128W, strain TEP1, stronger effect = lower value 0.905 | locus YNL153C, strain GIM3, stronger effect = lower value 0.905 | locus YNL183C, strain NPR1, stronger effect = lower value 0.859 | locus YNL209W, strain ssb2, stronger effect = lower value 0.955 | locus YNL248C, strain rpa49, stronger effect = lower value 0.923 | locus YNL250W, strain rad50, stronger effect = lower value 0.95 | locus YNL322C, strain KRE1 (second series), stronger effect = lower value 0.942 | locus YNR049C, strain mso1, stronger effect = lower value 0.933 | locus YOL012C, strain htz1 1.98 | locus YOR001W, strain rrp6, stronger effect = lower value 0.92 | locus YOR061W, strain CKA2, stronger effect = lower value 0.928 | locus YOR069W, strain VPS5, stronger effect = lower value 0.95 | locus YOR070C, strain gyp1, stronger effect = lower value 0.937 | locus YOR080W, strain dia2, stronger effect = lower value 0.961 | locus YOR083W, strain WHI5, stronger effect = lower value 0.93 | locus YOR106W, strain vam3, stronger effect = lower value 0.878 | locus YOR231W, strain MKK1, stronger effect = lower value 0.923 | locus YOR265W, strain rbl2, stronger effect = lower value 0.931 | locus YOR290C, strain snf2, stronger effect = lower value 0.885 | locus YPL051W, strain arl3, stronger effect = lower value 0.938 | locus YPL078C, strain atp4, stronger effect = lower value 0.929 | locus YPL106C, strain sse1, stronger effect = lower value 0.965 | locus YPL240C, strain hsp82, stronger effect = lower value 0.953 | locus YPL256C, strain CLN2, stronger effect = lower value 0.904
active: locus YCL029C, strain bik1, stronger effect = lower value 0.883 | locus YCR088W, strain abp1, stronger effect = lower value 0.921 | locus YDL074C, strain BRE1, stronger effect = lower value 0.67 | locus YDL134C, strain PPH21, stronger effect = lower value 0.837 | locus YDL192W, strain arf1, stronger effect = lower value 0.807 | locus YDR101C, strain arx1, stronger effect = lower value 0.864 | locus YDR137W, strain rgp1, stronger effect = lower value 0.545 | locus YDR159W, strain sac3, stronger effect = lower value 0.862 | locus YDR162C, strain NBP2, stronger effect = lower value 0.567 | locus YDR318W, strain mcm21, stronger effect = lower value 0.765 | locus YDR388W, stronger effect = lower value 0.884 | locus YDR502C, strain sam2, stronger effect = lower value 0.767 | locus YER110C, stronger effect = lower value 0.86 | locus YER155C, strain BEM2 (second series), stronger effect = lower value 0.533 | locus YER167W, strain BCK2, stronger effect = lower value 0.759 | locus YGL078C, strain dbp3, stronger effect = lower value 0.893 | locus YGL086W, strain mad1, stronger effect = lower value 0.801 | locus YGL173C, strain kem1, stronger effect = lower value 0.899 | locus YGL240W, strain doc1, stronger effect = lower value 0.864 | locus YGL248W, strain PDE1, stronger effect = lower value 0.864 | locus YGR135W, strain pre9, stronger effect = lower value 0.676 | locus YGR252W, strain gcn5, stronger effect = lower value 0.589 | locus YHR079C, strain IRE1 (second series), stronger effect = lower value 0.864 | locus YHR129C, strain ARP1, stronger effect = lower value 0.88 | locus YHR200W, strain rpn10, stronger effect = lower value 0.913 | locus YIL066C, strain RNR3, stronger effect = lower value 0.741 | locus YIL125W, strain kgd1, stronger effect = lower value 0.922 | locus YIR030C, strain dcg1, stronger effect = lower value 0.867 | locus YJL168C, strain set2, stronger effect = lower value 0.921 | locus YJR075W, strain HOC1, stronger effect = lower value 0.84 | locus YKL068W, stronger effect = lower value 0.93 | locus YKL085W, strain MDH1 (second series), stronger effect = lower value 0.914 | locus YKL085W, strain MDH1, stronger effect = lower value 0.914 | locus YKR001C, strain vps1, stronger effect = lower value 0.672 | locus YKR026C, strain gcn3, stronger effect = lower value 0.896 | locus YLR039C, strain RIC1, stronger effect = lower value 0.346 | locus YLR102C, strain apc9, stronger effect = lower value 0.917 | locus YLR262C, strain YPT6 (second series), stronger effect = lower value 0.558 | locus YLR262C, strain YPT6, stronger effect = lower value 0.352 | locus YLR268W, strain sec22, stronger effect = lower value 0.861 | locus YLR320W, strain mms22, stronger effect = lower value 0.797 | locus YLR330W, strain CHS5, stronger effect = lower value 0.876 | locus YLR342W, strain FKS1 (second series), stronger effect = lower value 0.662 | locus YLR371W, strain rom2, stronger effect = lower value 0.77 | locus YLR418C, strain cdc73, stronger effect = lower value 0.453 | locus YML032C, strain rad52, stronger effect = lower value 0.774 | locus YML120C, strain ndi1, stronger effect = lower value 0.904 | locus YML124C, strain tub3, stronger effect = lower value 0.904 | locus YMR078C, strain ctf18, stronger effect = lower value 0.861 | locus YMR205C, strain PFK2, stronger effect = lower value 0.861 | locus YMR223W, strain ubp8, stronger effect = lower value 0.825 | locus YMR307W, strain GAS1, stronger effect = lower value 0.402 | locus YNL071W, strain lat1, stronger effect = lower value 0.786 | locus YNL233W, strain BNI4, stronger effect = lower value 0.788 | locus YNL271C, strain bni1, stronger effect = lower value 0.918 | locus YNL298W, strain CLA4, stronger effect = lower value 0.908 | locus YNL307C, strain MCK1, stronger effect = lower value 0.323 | locus YNR052C, strain pop2, stronger effect = lower value 0.883 | locus YOL147C, strain pex11, stronger effect = lower value 0.767 | locus YOR136W, strain idh2, stronger effect = lower value 0.919 | locus YOR144C, strain elg1, stronger effect = lower value 0.888 | locus YOR184W, strain ser1, stronger effect = lower value 0.504 | locus YOR270C, strain vph1, stronger effect = lower value 0.732 | locus YOR316C, strain cot1, stronger effect = lower value 0.918 | locus YPR119W, strain clb2, stronger effect = lower value 0.91 | locus YPR141C, strain kar3, stronger effect = lower value 0.896 | locus YPR163C, strain tif3, stronger effect = lower value 0.71 | locus YPR167C, strain met16, stronger effect = lower value 0.885 | strain wtn01, stronger effect = lower value 0.751

Reference: PubChem BioAssay AID1159580 (chemical genetic matrix, 2015)
